# IL-1B inflam inh – qHTS for Inhibitors of Inflammasome Signaling: IL-1-beta AlphaLISA Primary Screen; 360,000 tested, 4.7% active; THP-1 LPS/ATP IL-1B secretion, AlphaLISA, 16 h; active compounds read low; activity change, % at 57.5 µM; AID 743279, 2014; in the data active = activity change below about -50%; inconclusive = mostly about -30% to -49%
#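 Secreted IL-1B measured by AlphaLISA bead assay after 16 h compound exposure of THP-1 cells; compounds (final up to 57.5 uM) added 1 h before LPS (250 ng/mL) and ATP (1.25 mM) stimulation; lower signal means less secretion.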
# DT40 TDP1 CPT – qHTS for Inhibitors of human tyrosyl-DNA phosphodiesterase 1 (TDP1): qHTS in cells in presence of CPT; chicken DT40 Tdp1-/-;hTDP1 cells + 20 nM CPT, ATP luminescence, 48 h; Potency, µM (highest dose often 46.2 µM), without a hit: at the highest dose activity change, negative = growth inhibition, most hits filed as inhibitors; 420,000 tested, 12% active; AID 686979, 2013; note: potency is the fitted concentration of half-maximal effect; nearly all actives have a fitted effect of over 55% in size
#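 Cell growth measured by CellTiter-Glo luminescence after a minimum 48 h, 37 C compound exposure with 20 nM CPT in Tdp1-knockout DT40 cells stably expressing hTDP1, seeded 400/well; qHTS titration format.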
# TDP1 cell noCPT – qHTS for Inhibitors of human tyrosyl-DNA phosphodiesterase 1 (TDP1): qHTS in cells in absence of CPT; DT40 Tdp1-/- hTDP1 cells, no CPT, ATP luminescence, 48 h; Potency, µM (doses to about 46.2 µM), for the others: top-dose activity change, negative = growth inhibition, actives largely listed as inhibitors; 420,000 tested, 15% active; note: potency is the fitted concentration of half-maximal effect; nearly all actives have a fitted effect of over 55% in size
#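 Growth kinetics read by CellTiter-Glo luminescence after ≥48 hr at 37 °C. Cells: DT40 Tdp1-/- stably carrying human TDP1, 400 per well, compound exposure in the absence of CPT (DMSO vehicle).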
# HT1080 IDH1KD tx – qHTS for induction of synthetic lethality in tumor cells producing 2HG: qHTS for the HT-1080-IDH1KD cell line; HT-1080 IDH1 knockdown viability, ATP luminescence, 48 h; Potency, µM (highest dose often 46.1 µM), for inactives: top-dose activity, negative = toxicity, usual class: cytotoxic; 360,000 tested, 2% active;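 note: potency is the fitted concentration of half-maximal effect; 0% = DMSO wells and -100% = cell-free medium wells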
#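 HT-1080-IDH1KD cells (IDH1 knocked down), 750/well in RPMI with 5% FBS, treated with compound 48 h at 37 degrees C. Viability by CellTiter-Glo luminescence, normalised to DMSO and no-cell wells; concentration-response curves classed.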
# HT1080-NT tox – qHTS for induction of synthetic lethality in tumor cells producing 2HG: qHTS for the HT-1080-NT fibrosarcoma cell line; HT-1080-NT fibrosarcoma viability, CellTiter-Glo ATP luminescence, 48 h; Potency, µM (doses to about 46.1 µM), without a hit: at the highest dose activity, negative = less viability, actives largely listed as cytotoxic; 360,000 tested, 1.6% active;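 note: NT is the 2HG producing partner of a matched IDH1 knockdown line; potency is the fitted concentration of half-maximal effect; 0% = DMSO-treated cells and -100% = media-only wells without cells; nearly all actives have a fitted effect of over 55% in size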
#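 Viability of the 2HG-overproducing fibrosarcoma line after 48 hours of compound exposure at 37 degrees C was determined by luminescence with CellTiter-Glo, and concentration-effect curves were then fitted and categorized.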
# * marks the source's active call; other numbers are inactive results; i = inactive; u = inconclusive; x = no result given; [ ] = remark or other dose. An excerpt weighted towards active compounds, which were near 19% of everything screened. Unless noted, calls come from the whole dose curve; as a rule, active = well fitted curve in the direction sought with a large enough effect; inconclusive = small, poorly fitted or top-dose-only effect, or another doubt; inactive = no such curve, though single readings can be large; an effect the other way counts as inactive or inconclusive. Unless noted, % is set by controls: 0 for no effect and ±100 for the full control effect.
SMILES,IL-1B inflam inh,DT40 TDP1 CPT,TDP1 cell noCPT,HT1080 IDH1KD tx,HT1080-NT tox
Cc1cnc(C(=O)Nc2ccc(F)cc2)cn1,19,1%,-18%,2%,22%
O=c1c(-c2cc(F)cc(F)c2)nc2cnc(N3CCOCC3)nc2n1Cc1ccc(F)cc1,x,9%,20%,x,x
C[C@@H]1CN([C@@H](C)CO)C(=O)c2cc(-c3ccncc3)cnc2O[C@H]1CN(C)C(=O)c1cccc(F)c1,-27,2%,u,5%,5%
COc1ccc(CCCNC(=O)C2CCC(=O)N(CCc3cccc(F)c3)C2)cc1 (centres undefined),1,23µM*,u,-1%,1%
CCn1c(N2CCN(S(=O)(=O)c3ccc(OC)cc3)CC2)nc2ccccc21,-66*,u,u,u,-29%
Cc1ccc(NC(=O)Nc2nnc(N(C)C3CCCCC3)s2)c(Cl)c1,x,16µM*,u,x,x
COc1cc(/C=N/NC(N)=S)ccc1OCC(=O)N1CCOCC1,28,6%,0%,15%,22%
Cc1cccc(NC(=O)CSc2cn(CC(=O)N3CCCCCC3)c3ccccc23)c1,x,-6%,-29%,x,x
NC(=S)N/N=C/c1ccc(-c2cccc([N+](=O)[O-])c2)o1,-5,5.2µM*,3.7µM*,3%,-2%
COc1ccc(-c2nc(S(=O)(=O)c3ccccc3)c(N3CCN(C)CC3)o2)cc1,u,u,u,-6%,-13%
CC(C)(C)n1ncc2c(=O)n(Cc3ccc(Cl)cc3Cl)cnc21,u,16µM*,15µM*,0%,-4%
Brc1ccccc1-c1nnc2sc(-c3ccc4c(c3)OCCO4)nn12,u,12µM*,23µM*,x,x
Cc1ccc2nc(-c3ccccc3)c(CC(=O)O)c(C(=O)O)c2c1,31,-3%,-5%,14%,8%
Nc1c(-c2nc(-c3ccc4c(c3)OCO4)cs2)c2ccccn2c1C(=O)c1ccc(Cl)cc1,x,-5%,-6%,x,x
CCCNC(=O)C1(C)CCN(C(=O)c2ccccc2OC)C1 (centres undefined),22,-20%,-3%,14%,8%
O=c1c2ccccc2nc(-c2ccccc2)n1O,0,2.1µM*,-2%,-6%,-1%
CC(C)(C)c1ccc(S(=O)(=O)/C=C/C#N)cc1,x,0.79µM*,0.56µM*,x,x
CC(C)N(C(=O)Cn1cc(S(=O)(=O)CC(=O)NCc2ccc(F)cc2)c2ccccc21)C(C)C,i,u,-24%,-5%,-3%
CCN(CC)CCn1c2c(c(SCC(=O)Nc3nc(C)cs3)nc1=O)CCC2,-69*,6%,7%,-2%,-4%
CN(C)c1ccc(/C=N\NC(=O)c2cccc3cc[nH]c23)cc1,-10,u,6.5µM*,-25%,-4%
O=C(Nc1ccc(F)cc1)C(c1cc2ccccc2o1)N1CCN(c2cccc(C(F)(F)F)n2)CC1 (centres undefined),35,u,u,17%,24%
O=C(COC(=O)/C=C/c1ccccc1[N+](=O)[O-])NC1CCS(=O)(=O)C1 (centres undefined),-11,10%,2%,1%,12%
O=C(CSc1ncnc2ccccc12)NCCc1ccccc1,-21,-2%,-8%,7%,13%
COc1ccc(CC(N)c2csc(Nc3cc(NCCCO)ncn3)n2)cc1 (centres undefined),-57*,u,u,u,-20%
COc1cc(OC)c2c(-c3cccc(-c4ccc(C#N)cc4)c3)cc(=O)oc2c1,58,2.1µM*,4.1µM*,-19%,u
SMILES,IL-1B inflam inh,DT40 TDP1 CPT,TDP1 cell noCPT,HT1080 IDH1KD tx,HT1080-NT tox
COc1ccc(N(C)S(=O)(=O)c2cccc(C(=O)N3CCN(c4cccc(C)c4C)CC3)c2)cc1,u,u,16µM*,1%,7%
Cc1ccc(Cl)cc1NC(=O)CSc1ccc(C(=O)O)cn1,x,-29%,-3%,x,x
Cc1cc(C)n(-c2nc3ccccc3nc2N2CCCC2)n1,11,-16%,-20%,0%,14%
c1ccc2[nH]c(CN3CCN(c4ncnc5c4oc4ccccc45)CC3)nc2c1,u,23µM*,23µM*,-29%,u
CC[C@H](C)/C=C/C1=CC2=C(Cl)C(=O)[C@@]3(C)OC(=O)C(C(=O)[C@H](C)[C@@H](C)O)=C3C2=CO1,-3,u,18µM*,-16%,1%
CCc1ccc(-n2cnc3cc(C(=O)NCc4ccc(C)cc4)ccc32)cc1,x,15µM*,15µM*,x,x
COc1ccc(Cl)cc1NC(=O)CSc1nc(=O)n(CCN(C)C)c2c1CCCC2,u,16µM*,u,-1%,-14%
COc1ccc(/C=C/C(=O)c2cc(Br)ccc2O)cc1OC,-17,-26%,-29%,-9%,-4%
COCCN(CC1CCCN(C2Cc3ccccc3C2)C1)C(=O)CSC (centres undefined),-3,-15%,-1%,4%,-8%
Cc1ccc(C)c(C(=O)CCC(=O)O)c1,23,-9%,-16%,1%,0%
Cc1ccc(NC(=O)N2CCCC2C(=O)NCC2CCCCC2)cc1 (centres undefined),-5,-1%,u,13%,-1%
CCn1c(C)c(C)c2cc(C(=O)N3CCc4ccccc4C3)ccc21,26,u,15µM*,16µM*,u
C=CCOC(=O)C1=C[C@H](c2csc3ccccc23)C[C@H](OCc2ccc(CO)cc2)O1,0,u,21µM*,-3%,-10%
COc1ccc(N2CCN(C(=O)CSc3nnc(-c4cccnc4)n3-c3ccccc3)CC2)cc1,-18,-28%,-21%,-3%,0%
O=C(Nc1ccc(Cl)cn1)c1ccccc1SCc1ccccc1,-2,-27%,-16%,-5%,-11%
O=C(COC(=O)C1CC(O)CN1S(=O)(=O)c1ccccc1[N+](=O)[O-])c1ccc[nH]1 (centres undefined),-29,-16%,1%,2%,-5%[9.24 µM]
